95 compounds from PubChem BioAssay AID2314 (National Center for Advancing Translational Sciences (NCATS), 2010) can be followed below.

The whole screen tested about 300,000 compounds, of which about 37,000 (12%) were called active. Rule as the data show it: active = max response mostly above about 13% (no sharp cut-off); inactive = mostly below about 14%. This excerpt belongs to a sample that is enriched for actives.

This test in a line: Cycloheximide Counterscreen for Small Molecule Inhibitors of Shiga Toxin. Also: read at 38.3 µM for the half of the compounds with a filed dose; 0% is about no effect. The following applies: cell reporter, cycloheximide protein synthesis inhibition counterscreen; hits give high values. For orientation: The purpose of a counterscreen is to sort out artefacts and off-target activity.
On to `O=C(CCN1CCN(C/C=C/c2ccccc2)CC1)Nc1ccccc1Cl`, for which the max response was -2.77% (inactive).

Turning to `COc1ccc(O)c(/C=N/N=C/c2cccc([N+](=O)[O-])c2)c1`, the max response was -1.21% (inactive).

Turning to `O=S(=O)(Oc1ccccc1C(=S)N1CCOCC1)c1ccc(Cl)cc1`, the max response is -1.08% (inactive).

In the case of `COc1cccc(CNS(=O)(=O)c2ccc3c(c2)N(C(C)=O)CCS3)c1`, the max response is 3.83% (inactive).

As to `COc1ccc(N2CCN(C(=S)Nc3ccc(S(N)(=O)=O)cc3)CC2)cc1`, the max response was -1.06% (inactive).

Turning to `CCOC(=O)c1c(C)[nH]c(C)c1S(=O)(=O)NCCCc1ccco1`, the max response is -2.93% (inactive).

Take `O=C(Nc1ccccc1)N1CCN(Cc2ccccc2)CC1`: the max response is 21% (active).

As to `Cc1ccc(NC(=O)COc2ccc(/C=C3/NC(=O)NC3=O)cc2)cc1`, the max response is -1.82% (inactive).

For the compound `O=C(CC(n1cncn1)C(Cl)(Cl)Cl)c1ccc([N+](=O)[O-])cc1` (stereo not given), the max response is -2.22% (inactive).

For the compound `Cc1cc(NC(=O)CCC2COc3ccccc3O2)no1` (stereo not given), the max response is 14.1% (active).

With `COc1ccc(N2C(=O)C(CC(=O)Nc3ccc(F)cc3)N(CCc3cccs3)C2=O)cc1` (stereo not given), the max response was 8.62% (inactive).

Take `COc1cc(OC)cc(C(=O)N[C@H](C(=O)Nc2nc3ccccc3[nH]2)C(C)C)c1`: the max response was 0.422% (inactive).

With `O=C(CCCCCn1c(=S)[nH]c2cc3c(cc2c1=O)OCO3)N1CCN(c2ccc(F)cc2)CC1`, the max response was 10.7% (inactive).

For `O=C(Nc1nc2cc3c(cc2s1)OCCO3)c1cccc(S(=O)(=O)N2CCOCC2)c1`, the max response is -5.43% (inactive).

With `Cc1ccc(C(C[N+](=O)[O-])c2c(C)cc3ccccn23)cc1` (stereo not given), the max response was -2.05% (inactive).

`Cc1nc(-c2ccc(Cl)cc2)sc1C(=O)CBr`: the max response is 24.4% (active).

For the compound `O=C(Nc1cc(=O)[nH]c2ncnn12)c1ccccc1Cl`, the max response is -7.22% (inactive).

`COc1ccc(C(C(=O)NC2CCCC2)N(CCCO)C(=O)Cn2nnc(-c3ccc(C)o3)n2)cc1` (stereo not given): the max response was -4.49% (inactive).

With `COc1ccc(C(CCN(Cc2ccc(OC)c(OC)c2)C(=O)CCl)c2ccccc2)cc1` (stereo not given), the max response was -1.89% (inactive).

On to `O=C(Nc1cccnc1)c1cc2cc(Br)ccc2oc1=O`, for which the max response is -1.47% (inactive).

In the case of `CC(=O)NC(CC(=O)Nc1cccc(S(=O)(=O)N2CCCC2)c1)c1ccccc1` (stereo not given), the max response is -2.18% (inactive).

As for `Cc1ccc(OCc2nnc(NC(=O)OCC(C)C)s2)cc1`, the max response was -6.37% (inactive).

Regarding `CCOc1ccc(N/C=C/C(=O)c2cc(OC)c(OC)c(OC)c2)cc1`, the max response was 3.1% (inactive).

`O=C(Nc1cccc(Cl)c1)c1cncn1-c1ccc(F)cc1`: the max response was 6.32% (inactive).

In the case of `Cc1c(C(=O)N2CCOCC2)[nH]c2ccc(OCc3ccccc3)cc12`, the max response is 0.995% (inactive).

For the compound `OC1CCCN(c2ncnc3c2nnn3Cc2c(F)cccc2Cl)C1` (stereo not given), the max response is 7.82% (inactive).

Consider `Cc1ccc(NS(=O)(=O)c2ccc(C(C)(C)C)cc2)cn1`, for which the max response is -1.83% (inactive).

Consider `c1n[nH]c(NCc2ccc3c(c2)OCO3)n1`, for which the max response is -1.69% (inactive).

For the compound `CCOC(=O)C1C(c2ccc(O)cc2)NC(=O)NC1(O)C(F)(F)F` (stereo not given), the max response was -1.88% (inactive).

In the case of `COc1cc2c(cc1OC)CC1(CCCCC1)N=C2`, the max response is -2.87% (inactive).

Take `C/C(=N\Nc1ccc(S(N)(=O)=O)cc1[N+](=O)[O-])c1cccs1`: the max response is -5.09% (inactive).

Regarding `COc1cccc(Nc2nnc(SCC(=O)N3CC(=O)Nc4ccccc43)s2)c1`, the max response was -2.67% (inactive).

On to `CN(C)c1ccc(N/C=C/C(=O)C(F)(F)F)cc1`, for which the max response is 55.6% (active).

As to `Cc1ccc(NC(=O)CSc2sc3c(O)cc(=O)[nH]c3c2C#N)cc1C`, the max response was -5.26% (inactive).

`COc1cc(/C=C(\C#N)c2nc3ccccc3[nH]2)ccc1O`: the max response was 43.6% (active).

On to `N#CCC(=O)N/N=C/c1cn(Cc2ccc3ccccc3c2)c2ccccc12`, for which the max response is 1.05% (inactive).

Turning to `Cc1nn(-c2ccccc2)c(Cl)c1C(=O)Nc1ccccc1`, the max response is 24.4% (active).

In the case of `CC(C)(C)c1ccc(C(=O)N2CCC(C(=O)N3CCCCC3)CC2)cc1`, the max response is -2.39% (inactive).

For the compound `CC(C)C[C@H](NC(=O)N1CCn2c1nc1ccccc12)C(=O)NC1CC1`, the max response was -12.6% (inactive).

As to `NC(=O)C(Cc1ccccc1)NC(=O)C12CC3CC(CC(C3)C1)C2` (stereo not given), the max response is 0.275% (inactive).

With `Cc1nc(C)c(C(=O)Nc2ccc(C)c(F)c2)o1`, the max response was 5.75% (inactive).

For `COc1ccc(NC(=O)CSc2nc(C)cs2)cc1`, the max response was 27.7% (active).

For the compound `N#C/C(=C1/CCCN1)c1ccccn1`, the max response is -2.58% (inactive).

On to `CCN(CC)S(=O)(=O)c1ccc(N2CCOCC2)c(NC(=O)C2COc3ccccc3O2)c1` (stereo not given), for which the max response was 4.39% (inactive).

With `COc1ccc(OC)c(Cc2nnc(CCC(=O)NC3CCCC3)o2)c1`, the max response was 18.4% (active).

`CCOCCCN(C)C1CCN(C(=O)c2oc3ccccc3c2NC(=O)Cc2cccc([N+](=O)[O-])c2)CC1`: the max response is -8.08% (inactive).

As to `COC(=O)c1ccc(CSc2nnc(N)s2)o1`, the max response was 12.5% (active).

`O=C(N/N=C/c1ccco1)c1csc2c1CCCC2`: the max response is 54.4% (active).

Consider `Cc1cc(=O)[nH]c(SCC(=O)N2c3ccccc3CC2C)n1` (stereo not given), for which the max response is 1.01% (inactive).

Consider `O=C(O)c1ccc(/C=C2\SC(=S)N(NC(=O)c3ccc(Br)cc3)C2=O)cc1`, for which the max response was -2.52% (inactive).

As to `CC(C)CN(CC(C)C)C(=O)CN1c2cccc3cccc(c23)S1(=O)=O`, the max response is 0.92% (inactive).

Take `COc1ccc(C(=O)NC2CC(C)(C)Cc3c2cnn3-c2ccccc2C)o1` (stereo not given): the max response is -0.937% (inactive).

As for `C=CCn1c(SCc2c(C(=O)OC)sc(N)c2C(=O)OC)nnc1-c1ccc(Cl)cc1`, the max response is -1.63% (inactive).

For the compound `Cc1ccc(NC2CCCN(C(=O)CCC3(C)CC3)C2)cc1C` (stereo not given), the max response is 10.8% (inactive).

Regarding `C[C@@H]1C(c2ccc(F)cc2)=NN(c2ccc(Br)cc2)[C@H]1C(=O)N1CCOC1=O`, the max response is -1.82% (inactive).

Take `COc1ccc(N(Cc2cc3ccc(C)cc3[nH]c2=O)S(=O)(=O)c2ccccc2)cc1`: the max response was 0.769% (inactive).

Take `CCOc1ccc(CN2CCC(n3nccc3NC(=O)C3CC3)CC2)cc1CO`: the max response was -1.74% (inactive).

Turning to `CCOc1ccc(N(CC(=O)NCC2CCCO2)S(=O)(=O)c2ccc(C)cc2)cc1` (stereo not given), the max response is 0.744% (inactive).

As to `CC(C)c1ccc(OCC(=O)N2CCN(C)CC2)c(Br)c1`, the max response is 11.3% (active).

As for `COc1ccc(-n2c(SC)nc(O)cc2=O)cc1`, the max response is -4.06% (inactive).

As for `Cc1[nH]c2ccccc2c1C(=O)COC(=O)c1c(-c2ccccc2)noc1C`, the max response was -1.13% (inactive).

Regarding `O=S(=O)(c1ccc(Br)cc1)c1nc(-c2ccccc2)oc1N1CCOCC1`, the max response was 4.42% (inactive).

As for `CN1C2CCC1/C(=C\c1ccccc1Cl)C(=O)/C2=C\c1ccccc1Cl`, the max response was -1.18% (inactive).

Take `CC(C)CCn1c(=O)c2c(nc3n2CCCN3Cc2ccccc2)n(C)c1=O`: the max response was -1.82% (inactive).

As to `O=C(Nc1ccc(Cl)c(Cl)c1)N1CC=C(c2ccccc2)CC1`, the max response was 4.38% (inactive).

As to `Cc1nn(Cc2ccc(Cl)c(Cl)c2)c(C)c1NC(=O)c1cc(C2CC2)on1`, the max response was -1.12% (inactive).

On to `Brc1ccccc1C1N=C(c2ccccc2)NO1` (stereo not given), for which the max response is 46.9% (active).

`COc1ccc(CCNC(=O)c2ccc(CS(=O)(=O)c3ccc(Br)cc3)o2)cc1OC`: the max response was 10.1% (inactive).

`Cc1ccc(C(=O)NC(=S)Nc2ccccc2C)cc1`: the max response is 43.9% (active).

Regarding `COc1cccc(CNc2nc(C(F)(F)F)nc3ccccc23)c1`, the max response was -1.53% (inactive).

Regarding `O=C(Nc1ccc2c(c1)OCCO2)c1ccoc1`, the max response is 35.3% (active).

As for `CCCCCc1c(C)nc(N2CCN(Cc3ccc4c(c3)OCO4)CC2)[nH]c1=O`, the max response is -0.993% (inactive).

In the case of `COc1cccc(/C=C2\Sc3ccc(C(=O)NCC4CCCO4)cc3N(C)C2=O)c1` (stereo not given), the max response is 6.25% (inactive).

On to `CCOC(=O)CSc1nc(N2CCOCC2)c2c(c1C#N)CC(C(C)C)OC2` (stereo not given), for which the max response was -2.94% (inactive).

In the case of `COc1ccc(OC(C)C(=O)NCCc2nc3ccccc3[nH]2)cc1` (stereo not given), the max response was -2.98% (inactive).

With `C=CCn1c(-c2ccccc2OCC)n[nH]c1=S`, the max response is 5.03% (inactive).

With `COc1ccccc1C1/C(=C(/O)c2ccc(OC(C)C)cc2)C(=O)C(=O)N1c1cc(C)on1` (stereo not given), the max response is -2.72% (inactive).

For `CN(C)c1ccc(C(=S)N2CCN(C(=S)Nc3ccc(Cl)cc3)CC2)cc1`, the max response is -2.08% (inactive).

Take `CC1(c2ccc(Cl)cc2)NC(=O)N(CC(=O)c2ccc3c(c2)OCO3)C1=O` (stereo not given): the max response was 14.2% (inactive).

Turning to `CC(C)(C)SCCNC(=O)c1cccc([N+](=O)[O-])c1`, the max response was 19.6% (active).

With `Cc1cc([N+](=O)[O-])c(-c2ccc(/C=N/n3cnnc3)o2)cc1Cl`, the max response is 15.8% (inactive).

With `CC(C)(C)OC(=O)N1CCC(NC(=O)c2[nH]cnc2C(=O)N[C@@H](Cc2ccccc2)C(=O)OCc2ccccc2)CC1`, the max response was -1.27% (inactive).

Turning to `O=C(N/N=C\c1cccnc1)c1cc(-c2ccccc2)nc2c(Cl)cccc12`, the max response is -2.05% (inactive).

For `Cc1ccsc1/C=N/NC(=O)Cc1cc(=O)[nH][nH]1`, the max response is 4.08% (inactive).

Regarding `COc1ccc(/C=N/NS(=O)(=O)c2ccc(NC(C)=O)cc2)cc1`, the max response was -2.62% (inactive).

With `COc1ccc(NC(=O)c2cccc(Cl)c2)c[n+]1[O-]`, the max response was -3.34% (inactive).

As for `O=C(O)CCCCc1nc2ccccc2s1`, the max response was 3.94% (inactive).

`Cc1ccnc(NC(=O)Cn2ccc([N+](=O)[O-])n2)c1`: the max response is -1.7% (inactive).

As to `O=C(Nc1ccc(-c2nnc(-c3ccccc3)o2)cc1)C1CCCO1` (stereo not given), the max response was 39.1% (active).

For the compound `CC(Sc1cccc[n+]1[O-])C(=O)Nc1cccc(S(=O)(=O)N2CCOCC2)c1` (stereo not given), the max response was -2.05% (inactive).

In the case of `COC(=O)c1cn(CC(=O)NCc2cccs2)c2ccccc12`, the max response was 68.2% (active).

For the compound `CC(NS(=O)(=O)c1ccc(OCC(=O)N2CCCC2)cc1)c1ccccc1` (stereo not given), the max response was -1.86% (inactive).

Regarding `CN1CN(C)c2ccc([N+](=O)[O-])c3cccc1c23`, the max response was -0.807% (inactive).

On to `CCN(CC)CCN(C(=O)c1cc(Cl)sc1Cl)c1nc2cc3c(cc2s1)OCO3`, for which the max response was 11.7% (inactive).

As for `Oc1ccc(Cl)cc1C1C=C(c2ccc3c(c2)OCO3)NC(c2c(F)cccc2Cl)N1` (stereo not given), the max response is 59.8% (active).
